Test [1] relates to Neuro-2a. Kind of test: neurite formation score, plate-normalized to DMSO control mean 5.04 (score (0-8 scale)); higher = more or longer neurites. To be noted: 1 µM. As to the method: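 Neuro-2a mouse neuroblastoma cells in PLL-coated 96-well plates were pre-treated for 1 h in DMEM(+) with each kinase inhibitor at 1 µM, then switched to serum-free DMEM(-) with inhibitor to induce neurite outgrowth and fixed about 2-3 h later. Three blinded observers scored neurite formation from 0 (no neurites) to 8 (long neurites on almost all cells).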

For test [2], the system named is Neuro-2a. Described as above. Conditions: 0.1 µM. As to the method:
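Neuro-2a mouse neuroblastoma cells in PLL-coated 96-well plates were pre-treated for 1 h in DMEM(+) with each kinase inhibitor at 0.1 µM, then switched to serum-free DMEM(-) with inhibitor to induce neurite outgrowth and fixed about 2-3 h later. Three blinded observers scored neurite formation from 0 (no neurites) to 8 (long neurites on almost all cells).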

Where “and” joins values, the source holds several entries; their conditions need not be identical. Equal entries are not always repeated.

For the compound `COc1cc(N2CCC(N3CCN(C)CC3)CC2)ccc1Nc1ncc(Cl)c(Nc2ccccc2S(=O)(=O)C(C)C)n1`, the neurite formation score in test [1] stood at 2.24; in test [2] it was 5.54.
For the compound `COc1ccc(-c2nc(N3CCOCC3)c3sc(CN(C)c4ncc(C(=O)NO)cn4)cc3n2)cn1`, the neurite formation score in test [1] is 4.36; in test [2], 3.58.
The matching figures for `CN(C[C@@H]1COCCO1)S(=O)(=O)Nc1ccc2ccc3ncc(-c4cnn(C)c4)cc3c(=O)c2c1`: 5.29 and 4.25.
For `COc1nccc(-c2c(-c3ccc(F)cc3)ncn2C2CCC(O)CC2)n1` (stereo unspecified), the neurite formation score in test [1] amounted to 5.36; in test [2], 5.25.
For `O=C(Nc1cccnc1)c1cc(-c2ccnc(F)c2)ccc1OCc1ccccc1` the same measures were 3.88 and 5.08.
The matching figures for `CC(C)(C)c1cnc(CSc2cnc(NC(=O)C3CCNCC3)s2)o1`: 4.57 and 4.38.
For `CCN(CC)CCNC(=O)c1c(C)[nH]c(/C=C2\C(=O)Nc3ccc(F)cc32)c1C` [Sunitinib malate] the same measures were 5.57 and 5.21.
Turning to `CCOc1cc2ncc(C#N)c(Nc3ccc(F)c(Cl)c3)c2cc1NC(=O)/C=C/CN(C)C` [Pelitinib (EKB-569)], the values for the neurite formation score in test [1] and in test [2] were 3.91 and 4.38, respectively.
The matching figures for `Cc1cc(Nc2cc(N3CCN(C)CC3)nc(/C=C/c3ccccc3)n2)n[nH]1` [ENMD-2076 L-(+)-Tartaric acid]: 3.8 and 4.76.
For `CC1(COc2ccc3c(c2)ncn3-c2ccc3cccc(N4CCC(N)CC4)c3n2)COC1` the same measures were 3.57 and 4.21.
In the case of `COc1ccc(-c2cnc3c(-c4cccc5ncccc45)cnn3c2)cc1`, the neurite formation score amounted to 3.88 in test [1] and 2.08 in test [2].
For `O=C(c1ccc(Nc2nccc(-c3cc4ccccc4s3)n2)cc1)N1CCC(N2CCCC2)CC1` [IKK-16 (IKK Inhibitor VII)] the same measures were 4.54 and 3.75.
For `CC(C)(C)n1nc(-c2ccc(Cl)cc2)c2c(N)ncnc21` the same measures were 4.24 and 3.88.
As for `O=[N+]([O-])c1ccc(Nc2nc(N3CCOCC3)nc(N3CCOCC3)n2)cc1`, the neurite formation score was 4.21 in test [1] and 5.08 in test [2].
Consider `CCN1CCN(Cc2ccc(-c3cc4c(N[C@H](C)c5ccccc5)ncnc4[nH]3)cc2)CC1`, for which the neurite formation score turned out to be 2.57 in test [1] and 4.54 in test [2].
The matching figures for `Cc1nc(Nc2cnn(C3CCNCC3)c2)nc2c1N(C)C(=O)c1cc3ccccc3cc1N2C`: 3.96 and 4.25.
Take `Cc1cnc(-c2cnc(NCCNc3ccc(C#N)cn3)nc2-c2ccc(Cl)cc2Cl)[nH]1`: the neurite formation score is 5.29 and 4.57 in test [1]; 4.92 and 4.04 in test [2].
As for `CCN1CCN(Cc2ccc(NC(=O)Nc3ccc(Oc4cc(NC)ncn4)cc3)cc2C(F)(F)F)CC1`, the values for the neurite formation score in test [1] and in test [2] were 4.57 and 2.04, respectively.
`CN([C@@H](Cc1ccc(OS(=O)(=O)c2cccc3cnccc23)cc1)C(=O)N1CCN(c2ccccc2)CC1)S(=O)(=O)c1cccc2cnccc12`: the neurite formation score in test [1] came out at 2.9; in test [2], 4.54.
Consider `CN(C)S(=O)(=O)c1ccc2c(c1)/C(=C/c1cc3c([nH]1)CCCC3)C(=O)N2`, for which the neurite formation score was determined as 4.54 in test [1] and 4.75 in test [2].
The matching figures for `CS(=O)(=O)N1CCN(Cc2cc3nc(-c4cccc5[nH]ncc45)nc(N4CCOCC4)c3s2)CC1` [GDC-0941 dimethanesulfonate]: 2.8 and 2.09.
The matching figures for `O=C(O)[C@]1(Cc2cccc(Nc3nccs3)n2)CC[C@@H](Oc2cccc(Cl)c2F)CC1`: 3.69 and 3.92.
For `Cc1ccc(C(=O)Nc2cccc(C(F)(F)F)c2)cc1Nc1nc(-c2cccnc2)nc2c1cnn2C` the same measures were 3.96 and 4.25.
As for `COc1cc(N2CCC(N)CC2)ccc1Nc1ncc(Cl)c(-c2c[nH]c3ccccc23)n1`, the values for the neurite formation score in test [1] and in test [2] were 4.63 and 4.92, respectively.
For `Cc1ncc(-c2ccnc(Nc3ccc(S(C)(=O)=O)cc3)n2)n1C(C)C`, the neurite formation score in test [1] is 4.24; in test [2] it was 3.54.
For `Cc1cc([C@@H](C)Nc2ccccc2C(=O)O)c2nc(N3CCOCC3)cc(=O)n2c1` the same measures were 4.57 and 4.54.
Regarding `O=C(Cc1ccc(-c2ccc(OCCN3CCOCC3)cc2)cn1)NCc1ccccc1`, the neurite formation score in test [1] is -0.529; in test [2], -0.243.
In the case of `CNC(=O)c1cc(Oc2ccc(NC(=O)Nc3ccc(Cl)c(C(F)(F)F)c3)c(F)c2)ccn1` [Regorafenib monohydrate], the neurite formation score in test [1] was 4.69; in test [2], 5.25.
Turning to `O=C1c2ccccc2-c2n[nH]c3cccc1c23`, the neurite formation score in test [1] was found to be 4.02; in test [2] it was 3.92.
For `Oc1ccc(Nc2nc(-c3ccc(Cl)cc3)cs2)cc1` the same measures were 4.21 and 2.42.
For `CC(C)n1nc(-c2cc3cc(O)ccc3[nH]2)c2c(N)ncnc21` the same measures were 3.47 and 4.76.
With `COc1cc(-c2cc(-c3cccc(O)c3)cnc2N)cc(OC)c1OC`, the values for the neurite formation score in test [1] and in test [2] were 3.88 and 4.08, respectively.
The matching figures for `CO[C@H]1C[C@@H]2CC[C@@H](C)[C@@](O)(O2)C(=O)C(=O)N2CCCC[C@H]2C(=O)O[C@H]([C@H](C)C[C@@H]2CC[C@@H](OP(C)(C)=O)[C@H](OC)C2)CC(=O)[C@H](C)/C=C(\C)[C@@H](O)[C@@H](OC)C(=O)[C@H](C)C[C@H](C)/C=C/C=C/C=C/1C` [Ridaforolimus (Deforolimus, MK-8669)]: 4.21 and 1.42.

For the origin of these results see the supplement of paper PMC8047044.
